Only a sample is shown.
aSyn 5UTR act = Activators working through SNCA 5'UTR binding (MLPCN); alpha-synuclein 5'UTR reporter, activators screen; activity score, % (tested at 7.5 µM), hits read low; actives 7.1% (n = 300,000); in the data active = activity score below about -60%
* hit, by the source's call.

SMILES	aSyn 5UTR act
COc1ccc(OCc2cc(C(=O)N3CCSCC3)no2)c(Cl)c1	-108*
CCOC(=O)/C(C#N)=C/C=C1/C=CC=CN1C	-63*
Cc1cc(C)c2cc(C#N)c(N3CCCN(C(=S)NCCCN(C)C)CC3)nc2c1	96
COc1ccc(CCC(=O)Nc2ccc(-c3noc(-c4ccc(OC)c(OC)c4)n3)cc2)cc1	-158*
CCN1CCN(Cc2ccc(NC(=O)c3cc(NC(=O)c4cncc(-c5cccs5)c4)cc(OC)c3)cc2C(F)(F)F)CC1	109
Cc1ccc(NC(=O)CSc2ccc(-c3ccc4c(c3)OCO4)nn2)cc1F	-76*
CCCNc1nc(C)nc2c1cnn2CCc1ccccc1	-105*
COC(=O)c1ccc(Cn2nc(C)cc2C)cc1	-71*
COc1ccc(OC)c(C(=O)/C=C/c2ccccc2C(F)(F)F)c1	-198*
CCOC(=O)c1cc(-c2ccc(/C=C3/C(=O)N(c4ccc(C(=O)O)cc4)N=C3C)o2)ccc1Cl	-76*
COC1=C(C)C(O)=C(C(=O)/C=C/c2ccccc2)C(=O)C1(C)C	-104*
CCOc1ccc2c(c1)c(N=O)c(O)n2C	-65*
CCN(CC)S(=O)(=O)c1cccc(C(=O)N[C@H](C(=O)Nc2nc3ccc(F)cc3s2)C(C)C)c1	-83*
CN1CCN(c2ccc(-c3ccnn3C(=O)Nc3cccc(C(F)(F)F)c3)cc2)CC1	-114*
CC(=O)Nc1ccc(Nc2nc(-c3sc(C)nc3C)cs2)cc1	-77*
O=C(Cn1cnc2ccccc2c1=O)Nc1ccc2c(c1)OCO2	-120*
O=C(N/N=C/c1ccc[nH]1)c1ccc(Cl)cc1	-121*
CNC(=O)c1c(Br)cnn1-c1ccc(C)cc1	-158*
Oc1ccc(C2=NNC(=NCc3ccc4c(c3)OCO4)SC2)c(O)c1	-87*
CCOC(=O)CSc1nc(-c2ccc3c(c2)OCO3)ccc1C#N	-113*
COC(=O)C1C(O)=C(C=Nc2ccc3ccccc3c2)C(=O)CC1(C)C (stereo not given)	-75*
Cc1ccc(N/C=C/C(=O)c2ccc(C)cc2)cc1	-241*
Nc1cc(-c2ccc(Br)cc2)nn1Cc1ccccc1	-196*
Cc1cc(NCCCn2ccnc2)n2nc(C)c(-c3ccc(Cl)cc3)c2n1	54
O=C(NCCc1ccccc1)c1ccccc1NC(=O)C1CC=CCC1C(=O)O (stereo not given)	-133*
SMILES	aSyn 5UTR act
Cc1nn(-c2ccccc2)c(Cl)c1/C=N/NC(=O)c1ccccc1F	-89*
CCC(=O)Nc1cccc(-n2nnnc2SCC(=O)c2ccc(C)c(C)c2)c1	-84*
Cc1nc(NC(=O)CCc2ccccc2)ccc1Br	-145*
Cc1c(C=O)c2cc(OCc3ccccc3)ccc2n1C	-76*
[O-]/[N+](=C\c1ccncc1)c1ccc(Br)cc1	-225*
O=C(Nc1ccccc1)Nc1ccc2ccccc2c1	-141*
CCc1sc(C(=O)Nc2ccc3c(c2)OCCO3)cc1Br	-193*
CC(C)c1cc(C(C)C)c(S(=O)(=O)N2c3ccccc3[C@]3(Br)C[C@H]4C(=O)N[C@@H](Cc5ccccc5)C(=O)N4[C@H]23)c(C(C)C)c1	65
CSCc1ccc(C(=O)Nc2ccc(C(N)=O)cc2)cc1	-141*
COc1cc2c(cc1NC(=O)c1cccnc1)oc1ccccc12	-155*
CC(=O)Nc1ccc(-c2nnc(SCC(=O)c3ccc4c(c3)Cc3ccccc3-4)n2C)cc1	-62*
C[C@]12CCC(=O)C=C1CC[C@@H]1[C@@H]2[C@@H](O)C[C@]2(C=O)[C@@H](C(=O)CO)CC[C@@H]12	-78*
Cc1cc(OCC(=O)N2CCCCCC2)ccc1[N+](=O)[O-]	-148*
O=C(CN1C(=O)C2C3C=CC(C4CC34)C2C1=O)Nc1cnc2ccccc2c1 (stereo not given)	-83*
O=C1c2ccc3c4c(ccc(c24)C(=O)N1c1cccc(O)c1)C(=O)N(c1cccc(O)c1)C3=O	68
CCc1ccc(-c2ccc(C(=O)C(F)(F)F)[nH]2)cc1	-80*
Cc1nc2cc(NC(=O)NCCC3=CCCCC3)ccc2o1	-151*
C(=C/c1nccc2c1[nH]c1ccccc12)/c1ccc2c(c1)OCO2	-132*
c1ccc(-c2nnc(-c3ccccc3)o2)cc1	-96*
c1ccc(-c2csc(Nc3cccnc3)n2)cc1	-164*
O=C(N/N=C/c1ccccc1)c1n[nH]c2c1CCCC2	-88*
c1csc(CSc2nc3ccccc3s2)c1	-280*
COc1cccc(C(=O)N/N=C(\C)c2ccc(NC(=O)Cc3ccccc3)cc2)c1OC	-88*
c1ccc(-c2cn(CC3CCCCC3)nn2)cc1	-200*
CC(C)c1nc2sc3c(NCc4ccco4)ncnc3c2c2c1COC(C)(C)C2	71
SMILES	aSyn 5UTR act
CC(C)c1ccc2oc(-c3cc(N)ccc3O)nc2c1	-95*
COc1ccc(N/C=C/C(=O)c2cc(OC)c(OC)c(OC)c2)cc1	60
CCCCCCCn1c2c(c(=N)c3c1CCC3)CCCC2	83
NC(=O)N/N=C/c1sc(N2CCCCC2)nc1-c1cccs1	-67*
CCOC(=O)Nc1nc2ccccc2s1	-125*
O=C(c1ccccc1)N1CCSc2sccc2C1=O	97
O=C(Nc1ccc2oc(-c3ccc(F)cc3)nc2c1)c1ccccc1F	-113*
O=C(/C=C/c1cccc(Br)c1)c1ccc2c(c1)OCO2	-72*
CCCCN(CC)C(=O)c1cc2cc3ccc(Cl)cc3nc2o1	-87*
CCc1ccc2oc(-c3cccc(NC(=O)c4cccnc4)c3)nc2c1	-167*
CN(C)CCN(C(=O)c1cccs1)c1nc2cc3c(cc2s1)OCCO3	-106*
Cc1ccc(-c2cc(C(=O)NC3CCCC3)no2)cc1	-141*
c1ccc(Cn2c(-c3cncs3)nc3ccccc32)cc1	-92*
O=C(Nc1nnc(CC2=CCCCC2)s1)c1cccs1	-93*
CC1CCN(CCCNC(=O)c2ccc3c(=O)n(CCc4ccccc4)c(=O)[nH]c3c2)CC1	-74*

Screening results as filed in PubChem BioAssay.
